# Screening results from PubChem.
# Only some compounds are listed: those with a hit (about 3.5% of all), similar ones and a draw of the others.
# Bead autofluor: flagged as autofluorescent in microsphere protease counterscreen | actives 3.1% (n = 360,000) | compound autofluorescence counterscreen, microsphere flow cytometry; stronger effect = higher value | fluorescence intensity (no concentration beside the values); in the data active means fluorescence intensity above about 16000
# SARS 3CLpro inh: SARS-CoV 3CLpro protease inhibition | AID 1706 | inhibition, % at 6 µM | recombinant SARS-CoV 3CLpro, quenched FRET peptide cleavage | actives 0.14% (n = 290,000); in the data active means inhibition above about 12%
# Anthrax LF prot: anthrax lethal factor protease inhibition | inhibition, % at 10 µM | actives 0.12% (n = 360,000) | AID 588501 | multiplex microsphere protease cleavage assay, LF | P15917; in the data active means inhibition above about 30%
# Target sequence (P15917 whole entry, looked up): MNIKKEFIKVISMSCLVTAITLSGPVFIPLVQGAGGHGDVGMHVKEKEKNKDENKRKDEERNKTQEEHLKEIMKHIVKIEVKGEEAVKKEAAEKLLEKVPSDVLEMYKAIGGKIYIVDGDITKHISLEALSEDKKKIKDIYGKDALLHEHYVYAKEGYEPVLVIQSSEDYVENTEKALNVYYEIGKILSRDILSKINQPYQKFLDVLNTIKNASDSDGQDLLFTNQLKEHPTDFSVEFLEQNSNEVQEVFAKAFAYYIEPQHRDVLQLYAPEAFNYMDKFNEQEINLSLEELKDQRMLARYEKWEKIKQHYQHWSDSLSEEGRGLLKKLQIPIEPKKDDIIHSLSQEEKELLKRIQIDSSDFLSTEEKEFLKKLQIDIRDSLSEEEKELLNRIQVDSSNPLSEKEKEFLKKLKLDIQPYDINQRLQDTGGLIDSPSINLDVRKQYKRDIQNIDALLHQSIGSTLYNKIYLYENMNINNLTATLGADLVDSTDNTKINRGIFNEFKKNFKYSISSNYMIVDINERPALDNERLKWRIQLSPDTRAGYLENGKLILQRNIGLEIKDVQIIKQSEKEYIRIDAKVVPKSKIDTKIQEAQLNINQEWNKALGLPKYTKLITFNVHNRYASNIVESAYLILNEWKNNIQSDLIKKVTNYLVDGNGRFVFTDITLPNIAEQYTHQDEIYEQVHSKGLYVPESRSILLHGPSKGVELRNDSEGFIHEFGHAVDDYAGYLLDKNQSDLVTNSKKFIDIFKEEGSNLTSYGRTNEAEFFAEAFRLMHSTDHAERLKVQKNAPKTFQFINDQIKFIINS
# BoNT-F LC inh: blocks Botulinum neurotoxin F light chain protease | actives 0.22% (n = 360,000) | Multiplex microsphere protease cleavage assay, flow cytometry | AID 588497 | inhibition, % at 10 µM; in the data active means inhibition above about 35%, passing the limit was not always enough
# BoNT A protease: inhibitors of Botulinum neurotoxin A light chain protease; AID 588499; multiplex microsphere protease substrate cleavage, flow cytometry; inhibition, % at 10 µM; actives 0.17% (n = 360,000); in the data active means inhibition above about 30%
# BoNT-A LC CP2: blocks botulinum neurotoxin A light chain protease; shares compounds with BoNT A protease; actives 10% (n = 150); multiplex microsphere protease cleavage assay, flow cytometry; AID 602325; inhibition, % at 10 µM; in the data active means inhibition above about 24%
# LF protease CP2: inhibitors of Bacillus anthracis lethal factor protease. shares compounds with BoNT A protease. multiplex microsphere protease cleavage assay. inhibition, % at 10 µM. actives 7% (n = 150). AID 602327
# BoNT-F LC CP2: blocks botulinum neurotoxin F light chain protease | actives 7% (n = 150) | inhibition, % at 10 µM | AID 602336 | multiplex microsphere protease cleavage assay, flow cytometry | shares compounds with BoNT A protease
# Hits are given with their value; i = inactive; ? = inconclusive; nt = no result shown; + = active, no number. Unless noted, no stated cut-off is given here; in the data, active means inhibition above about 25%; inactive means the rest.
SMILES,Bead autofluor,SARS 3CLpro inh,Anthrax LF prot,BoNT-F LC inh,BoNT A protease,BoNT-A LC CP2,LF protease CP2,BoNT-F LC CP2
CN(c1ccccc1)S(=O)(=O)c1ccc(NC(=O)C2CCCCC2C(=O)O)cc1 (centres undefined),i,i,i,i,i,nt,nt,nt
O=C(O)COc1ccc(Cl)cc1CO,nt,i,nt,nt,nt,nt,nt,nt
O=C(N/N=C/c1ccc(Br)s1)c1cccc([N+](=O)[O-])c1,i,i,i,i,i,nt,nt,nt
CC(C(=O)NCC1CCCO1)N1C(=O)C2C3CC(C(Br)C3Br)C2C1=O (centres undefined),i,i,i,?,?,nt,nt,nt
CS(=O)(=O)Nc1nc2n(n1)C(c1ccc(F)cc1)CC(c1ccccc1)N2 (centres undefined),i,i,i,i,i,nt,nt,nt
O=C(Nc1ccccc1)OCCOc1ccc(Cl)cc1Cl,i,nt,i,i,i,nt,nt,nt
Cn1ccc2c(-c3ccc(C(C)(C)C)cc3)cc3c(c21)C1CCC3C1 (centres undefined),i,nt,i,i,i,i,i,i
COC(=O)c1ccccc1-c1c2ccc(=N)cc-2oc2cc(N)ccc12,34738,nt,61,62,i,i,i,i
CCOc1ccc(NC(=O)CCCNC(=O)Cn2cnc3sc(C)c(C)c3c2=O)cc1,i,i,i,i,i,nt,nt,nt
O=C(CNCc1ccco1)Nc1cc(S(=O)(=O)N2CCOCC2)ccc1N1CCOCC1,i,nt,i,i,i,nt,nt,nt
CN(C)c1ccc(-c2sc(Nc3ccccc3)n[n+]2-c2ccc(F)cc2)cc1,i,i,i,i,i,nt,nt,nt
Cc1cc2ccccc2n1CCNC(=O)C1CC1,i,i,44,i,69,i,i,i
COC(=O)CSc1nnc(CNS(=O)(=O)c2ccc(C)cc2)n1C,i,i,i,i,i,nt,nt,nt
COc1ccc(OC)c(NC(=O)COC(=O)c2ccc(OC)c(S(=O)(=O)N3CCOCC3)c2)c1,i,nt,i,i,i,nt,nt,nt
Cc1ccc(-c2nc3cc(C)c(Br)c(C)n3c2Cc2cccc(Cl)c2)cc1,i,nt,i,i,i,26,i,i
COc1cccc(-c2cc3c(c4c2ccn4C)C2CCC3C2)c1 (centres undefined),i,nt,i,i,i,i,i,i
Cc1nc2c(n1O)CCC/C2=N\O,i,i,i,i,i,nt,nt,nt
O=C(C[n+]1ccc(C(=O)c2ccccc2)cc1)Nc1ccccc1OC(F)F,i,nt,64,i,55,i,i,i
CCN(CC)c1ccc(-c2sc(Nc3ccccc3)n[n+]2-c2ccc(F)cc2)cc1,17190,i,44,i,i,i,i,i
CCN(CC)c1ccc2cc(S(=O)(=O)c3ccc(Cl)cc3)c(=O)oc2c1,i,i,42,i,68,26,25,i
CC(C)OC(=O)NS(=O)(=O)c1cccc([N+](=O)[O-])c1,i,i,i,i,i,nt,nt,nt
Cc1cc2cc(CNC(=O)Nc3ccc(Cl)c(Cl)c3)ccc2n1C,i,i,i,i,35,i,i,i
O=C(COC(=O)C1CCN(c2ccc(C(F)(F)F)cn2)CC1)c1ccc(F)cc1,i,nt,i,i,i,nt,nt,nt
Cc1cccc2c1NC1(CCCC1)CC2C (centres undefined),i,i,i,+,i,i,i,+
Cc1onc(-c2ccccc2Cl)c1C(=O)NCc1ccc2c(c1)cc(C)n2C,i,nt,i,i,83,49,i,i
SMILES,Bead autofluor,SARS 3CLpro inh,Anthrax LF prot,BoNT-F LC inh,BoNT A protease,BoNT-A LC CP2,LF protease CP2,BoNT-F LC CP2
O=C(NCCC1=CCCCC1)c1ccc(Cl)c(S(=O)(=O)N2CCOCC2)c1,i,i,i,i,i,nt,nt,nt
Cc1cccc(NC(=O)NCc2ccc3[nH]c(C)cc3c2)c1,i,i,i,i,50,i,i,i
Cc1cc2ccccc2n1CCNC(=O)C1CCCCC1,i,i,i,i,96,i,i,i
O=C1CCCN1c1ccc(S(=O)(=O)Nc2ccc3c(c2)OCCO3)cc1,i,i,i,i,i,nt,nt,nt
Cc1ccc(NC(=O)C2CCN(c3cnccn3)CC2)cc1,i,i,i,i,i,nt,nt,nt
CCOC(=O)c1cnc(-n2nc(C)cc2C)nc1Nc1ccccc1OC,nt,i,nt,nt,nt,nt,nt,nt
CC(Oc1ccccc1F)c1nnc(SCC(=O)c2c(N)n(C3CC3)c(=O)[nH]c2=O)o1 (centres undefined),i,nt,98,91,96,i,i,i
COc1ccccc1Cc1c(-c2ccc(C#N)cc2)nc2c(Cl)cc(C(F)(F)F)cn12,i,nt,i,i,i,i,i,i
COc1ccc2c(c1)C(NC(C)=O)C(=O)N2CCc1ccccc1 (centres undefined),i,i,i,i,i,nt,nt,nt
Cn1ccc2c(-c3ccc(C(=O)O)cc3)cc3c(c21)C1CCC3C1 (centres undefined),i,nt,i,i,i,i,i,i
COc1ccc(C(=O)NCc2ccc3c(c2)cc(C)n3C)cc1,i,i,i,i,95,i,i,i
CCOc1ccc(CC(=O)NCc2ccc3c(c2)cc(C)n3C)cc1,i,i,i,i,81,i,i,i
Cc1cc2nc(-c3ccccc3)c(Cc3cccc(Cl)c3)n2c(C)c1Br,i,nt,i,i,i,i,i,i
Cc1nc2ccc(NC(=O)[C@@H](NC(=O)c3c(F)cccc3F)C(C)C)cc2s1,i,nt,40,i,i,i,i,30
O=C(c1cnc2n(c1=O)CCS2)N(c1ccccc1)C1CCCCC1,i,i,i,i,i,nt,nt,nt
O=C(Cc1ccccc1)c1ccccn1,i,nt,i,i,33,33,29,i
COc1ccccc1-c1cc2c(c3c1ccn3C)C1CCC2C1 (centres undefined),i,nt,30,i,i,i,i,i
Cc1ccc(S(=O)(=O)N2CC(O)C[C@H]2C(=O)OCC(=O)N2CCN(c3ccc(F)cc3)CC2)cc1C (some centres undefined),i,nt,97,97,99,i,i,i
CC(=O)Oc1ccccc1C(=O)Nc1ccccc1C(=O)N1CCCC1,?,i,i,i,i,nt,nt,nt
Cn1ccc2c(-c3ccccc3F)cc3c(c21)C1CCC3C1 (centres undefined),i,nt,i,i,i,i,i,i
CN1CCN(CCc2nc3cc(NC(=O)COc4ccccc4)ccc3n2C)CC1,i,i,i,i,i,nt,nt,nt
O=C(O)c1ccc(NS(=O)(=O)c2ccc(NC(=O)c3ccccc3Cl)cc2)cc1,i,i,i,i,i,nt,nt,nt
COc1ccc2c(c1)nc(-c1cccc(Br)c1)c(=O)n2C(c1ccccn1)c1nc2ccccc2[nH]1 (centres undefined),i,nt,i,i,30,i,i,i
Cc1cc2nc(-c3ccc(F)cc3)c(Cc3cccc(Cl)c3)n2c(C)c1Br,i,nt,i,i,i,i,i,i
CCN(CC)c1ccc(C=Nc2cccc(S(=O)(=O)N3CCOCC3)c2)c(O)c1,i,nt,46,i,51,i,i,i
